According to PubChem BioAssay (NCI):
The panel holds about 83,000 compounds, 20% with a hit somewhere; the sample as a whole holds those more often.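 In brief: 96-well plates, 48 h treatment, single concentration, percent growth endpoint.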 Values without a mark were called inactive. Active and inactive are the calls of the source. Rule for the calls: active = growth percent below 10; inactive = the rest.

Assays:
Assay in all cases: NCI-60 one-dose screen, 48 h (100 = growth as untreated, 0 = no growth, -100 = all killed)
Conditions in all cases: 10 µM unless noted
HCT-15 colon = system: HCT-15 colon
HT29 colon = system: HT29 colon
SNB-75 CNS = system: SNB-75 CNS
SNB-19 CNS = system: SNB-19 CNS
U251 CNS = system: U251 CNS
PC-3 prostate = system: PC-3 prostate
SK-MEL-5 melanoma = system: SK-MEL-5 melanoma
UACC-62 melanoma = system: UACC-62 melanoma
LOX IMVI melanoma = system: LOX IMVI melanoma
SK-MEL-28 melanoma = system: SK-MEL-28 melanoma

| SMILES | growth (HCT-15 colon) | growth (HT29 colon) | growth (SNB-75 CNS) | growth (SNB-19 CNS) | growth (U251 CNS) | growth (PC-3 prostate) | growth (SK-MEL-5 melanoma) | growth (UACC-62 melanoma) | growth (LOX IMVI melanoma) | growth (SK-MEL-28 melanoma) |
| --- | --- | --- | --- | --- | --- | --- | --- | --- | --- | --- |
| CCCCN[C@H]1CC[C@@]2(C)[C@@H](CC[C@@]3(C)[C@H]2[C@H](O)C[C@H]2/C(=C(\CCC=C(C)C)C(=O)OC)[C@@H](OC(C)=O)C[C@@]23C)[C@@H]1C | 98.8% | 95.7% | 82.9% | 104% | 98.2% | 95.2% | 93.7% | 95.5% | 97.9% | 93.4% |
| COc1cc(CNS(=O)(=O)c2ccc(C)cc2)ccc1OCc1cn(-c2ccc(F)cc2)nn1 | 92.5% | 85.1% | 81% | 102% | 97.3% | 83.6% | 56.7% | 71.8% | 102% | 87.9% |
| CC(C)(C)[Si](C)(C)O[C@H]1C(=O)C=CN2CC=C[C@@H]12 | 104% [100 µM] | 106% [100 µM] | 91% [100 µM] | 89.1% [100 µM] | 98.5% [100 µM] | 91.9% [100 µM] | 106% [100 µM] | 85.3% [100 µM] | 102% [100 µM] | 117% [100 µM] |
| CCOc1nc(-c2ccccc2)cc2c(O)c(C(=O)NN)[nH]c(=O)c12 | 106% | 114% | 86.4% | 106% | 106% | 83% | 105% | 106% | 101% | 99.8% |
| CCOC(=O)c1cc(C(=O)c2cc(OC)c(OC)c(OC)c2)n2ccc(-c3ccncc3)cc12 | 99.4% | 91.5% | 88.8% | 94.4% | 93.2% | 75.2% | 82.8% | 98.4% | 99% | 110% |
| O=C(NCCCN1CCOCC1)c1cccc(N2C(=O)/C(=C/c3ccc(F)cc3)SC2=S)c1 | 99.8% | 108% | 62.5% | 92.8% | 100% | 75.3% | 97.3% | 88.4% | 87.3% | 104% |
| CCN(c1ccc(Cl)cc1)c1nc(-c2ccc([N+](=O)[O-])cc2)cs1 | 98.1% | 91% | 96.8% | 95.4% | 102% | 92.6% | 99.7% | 79.8% | 93% | 105% |
| CO[C@]12C=C/C(=C(/C(=O)OCc3cccnc3)C(=O)CCCCCCCC[C@@]3(OC)C=C/C(=C(/C(=O)OCc4cccnc4)C(=O)CCCCCCCC1)O3)O2 | 2.29% (active) | 14.5% | 55% | 33.7% | 20.3% | 8.77% (active) | -59.1% (active) | -54% (active) | -35.9% (active) | -5.65% (active) |
| CO[C@H]1/C=C(/C)CCC[C@H](C)[C@H](O)[C@@H](C)C(=O)C(C)(C)[C@@H](O)CC(=O)O[C@@H]1/C(C)=C/c1csc(C)n1 | 16.3% | -4.27% (active) | -32.1% (active) | 31.2% | 15.4% | 26.6% | 20.6% | 36.8% | 14.3% | 39.6% |
| CN1CCN(c2ccc(C(=O)Nc3cccc(C#Cc4cccc5[nH]nc(N)c45)c3)cc2C(F)(F)F)CC1 | -53.9% (active) | -35.9% (active) | -38.2% (active) | -78.4% (active) | -69.1% (active) | -75.4% (active) | -27.8% (active) | -79.2% (active) | -93.8% (active) | -66.4% (active) |
| C=C(C)[C@@H]1CC[C@]2(C(=O)NCC#CCN3CCN(C)CC3)CC[C@]3(C)[C@H](CC[C@@H]4[C@@](C)(CCC#N)[C@H](C(=C)C)CC[C@]43C)[C@@H]12 | 20% | -12.7% (active) | 64.7% | 78.2% | 45.3% | 35.5% | 64.6% | -8.49% (active) | 10.4% | 78.1% |
| O=C(NNC(=O)c1ccc(-n2cc(-c3ccccc3)nn2)cc1)Nc1ccccc1 | 103% | 118% | 97.2% | 90.1% | 96.5% | 99.8% | 100% | 97.9% | 97.1% | 109% |
| COCCn1cc(-c2nc(-c3cc4cccnc4n3CCOC)cs2)c2cc(OC)ccc21 | 17% | 21.9% | 62.6% | 91.1% | 69.8% | 29.3% | 36.7% | 80.7% | 15.4% | 87.2% |
| COc1cc2c(c(OC)c1OC)-c1ccc(OC)c(=O)cc1[C@@H](NC(=O)CCl)CC2 | 7.81% (active) | 4.97% (active) | 78.9% | 39.1% | 4.55% (active) | 22.8% | -73.7% (active) | 20.8% | -18.2% (active) | 47% |
| CN1CCN(c2ccc(NC(=O)c3nc4ccc5[nH]ncc5c4c4c3CCCC4)cc2C(F)(F)F)CC1 | 2.8% (active) | 20.5% | 84.7% | 81.6% | 78% | 65.4% | 75.8% | 89% | -81.7% (active) | 89.5% |
| CC(C)OC(=O)c1ccc2[nH]c(O)c(C(=Nc3ccc(N(C)C(=O)CN4CCN(C)CC4)cc3)c3ccccc3)c2c1 | -14.4% (active) | -48.1% (active) | -98.1% (active) | 1.52% (active) | -90.5% (active) | 9.18% (active) | -95.4% (active) | -44.1% (active) | -96.7% (active) | -54.4% (active) |
| O=C1Nc2ccc(I)cc2C1=O | 101% | 93.8% | 79.8% | 98.3% | 93.8% | 86.7% | 101% | 92.3% | 75.8% | 104% |
| COc1ccc(C(c2cc(OC)c(OC)c(OC)c2)N2CCN(c3ccccc3)CC2)cc1 (stereo not given) | 67.6% | 63.5% | 90.2% | 84.1% | 96.4% | 73.3% | 85.2% | 55.2% | 87.3% | 84.5% |
| CCCCCCCCCCCCCCCCCCOc1ccccc1CC(=O)OCC[N+]1(C)CCCC1 | 68.1% | 12.4% | 7.26% (active) | 31.1% | 7.62% (active) | 21.8% | 1.15% (active) | 23.3% | -94.4% (active) | 49.7% |
| Cc1c(-c2nc3ccc(F)cc3c(=O)[nH]2)c2ccccc2n1C | 22.9% | 10.7% | -7.98% (active) | 29.2% | 27.6% | 47.1% | 36.2% | 19.6% | 34.5% | 52% |
| COc1ccc(/C=C2\COc3ccc(O)cc3C2=O)c(OC)c1OC | 48.8% | 68.5% | 83% | 80.6% | 60.8% | 77.1% | 89.9% | 78.7% | 44.3% | 99.2% |
| N#Cc1cccc(NC(=O)c2oc3ccccc3c2-c2cnn(-c3ccccc3)c2)c1 | 74.1% [50 µM] | 85.5% [50 µM] | 86.3% [50 µM] | 84.2% [50 µM] | 85.3% [50 µM] | -9.05% [50 µM] (active) | 67.7% [50 µM] | 75% [50 µM] | 77.9% [50 µM] | 91.9% [50 µM] |
| O=c1oc2ccc([N+](=O)[O-])cc2cc1Br | 100% | 102% | 86.6% | 108% | 101% | 96.8% | 102% | 101% | 97.2% | 107% |
| Cc1nc2c(=O)[nH]c(SCC(=O)Nc3cccc(F)c3)nc2[nH]c1=O | 102% | 107% | 93.6% | 102% | 106% | 102% | 102% | 98.9% | 101% | 107% |
| CCNc1nc(-c2ccc(Cl)c(OC)c2)c(-c2ccnc(NCCCNS(=O)(=O)c3ccc(Cl)cc3)n2)s1 | 61.6% | 19.1% | 77.6% | 81.8% | 51.9% | 29.4% | 48.2% | 29.7% | 56.3% | 38.9% |
